Reference: article PMC5540273 (PLoS ONE, 2017)

What was measured:
Details in all cases: concentration: 1 μM, replicates: in singlicate; n = 1
CDKL2 = system: CDKL2
CDKL3 = system: CDKL3
CDKL5 = system: CDKL5
CHEK1 = system: CHEK1
CHEK2 = system: CHEK2
CIT = system: CIT
CLK1 = system: CLK1
CLK2 = system: CLK2
CLK3 = system: CLK3
CLK4 = system: CLK4
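Further: KINOMEscan kinase panel screen.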

Structure (SMILES) | %Inh (CDKL2) | %Inh (CDKL3) | %Inh (CDKL5) | %Inh (CHEK1) | %Inh (CHEK2) | %Inh (CIT) | %Inh (CLK1) | %Inh (CLK2) | %Inh (CLK3) | %Inh (CLK4)
COc1ccc(NC(=O)Nc2ccc(C)c(-c3ccc(C(=O)Nc4ccncc4)cc3)c2)cc1 [GSK1398475] | 30% | 0% | 0% | 11% | 0% | 69% | 28% | 0% | 4% | 5%
CC(C)(C)c1ccc(-n2cnc3c(N)ncnc32)cc1 [SKF-97263] | 0% | 0% | 0% | 34% | 0% | 31% | 36% | 20% | 19% | 50%
COc1ccc(-c2oc3ncnc(N)c3c2-c2ccc(OC)cc2)cc1 [SB-589132] | 2% | 0% | 2% | 0% | 0% | 0% | 29% | 0% | 0% | 0%
Fc1ccc(-c2ncn(CCCNCc3ccccc3)c2-c2ccncc2)cc1 | 0% | 1% | 21% | 17% | 0% | 27% | 33% | 1% | 0% | 0%
COc1ccc(Nc2nccc(N3CCC(NC(=O)c4cccc(NC(C)=O)c4)C3)n2)cc1 (stereo not shown) [GSK1379732] | 18% | 0% | 0% | 0% | 41% | 43% | 21% | 0% | 0% | 12%
CS(=O)(=O)CCNCc1nc(-c2ccc3ncnc(Nc4ccc(OCc5cccc(F)c5)c(Cl)c4)c3c2)cs1.Cl [GW583340] | 2% | 0% | 0% | 0% | 0% | 23% | 33% | 0% | 12% | 0%
CNc1nccc(-c2c(-c3ccc(F)cc3)ncn2CCCN2CCOCC2)n1 [SB-222516] | 6% | 10% | 2% | 0% | 43% | 0% | 4% | 16% | 18% | 3%
Cc1ccc(C)c(NC(=O)NCCNc2ccnc(Nc3ccc(F)cc3)n2)c1 [GSK1379878] | 0% | 0% | 0% | 5% | 0% | 8% | 23% | 0% | 0% | 0%
Clc1ccc(-c2cc(-c3c[nH]nc3-c3ccccn3)ccn2)cc1 [GW681251] | 11% | 22% | 0% | 0% | 0% | 4% | 13% | 0% | 4% | 20%
CN1CCC(n2cnc(-c3ccc(F)cc3)c2-c2ccnc(NC3CCNCC3)n2)CC1 [SB-229482] | 22% | 3% | 0% | 0% | 39% | 2% | 0% | 0% | 4% | 9%
O=C(c1ccc(-c2cc(-c3c[nH]nc3-c3ccccn3)ccn2)cc1)N1CCCC1 [GW792479] | 24% | 3% | 0% | 0% | 0% | 18% | 0% | 8% | 0% | 0%
CNc1nccc(-c2c(-c3ccc(F)cc3)ncn2C2CCN(C)CC2)n1 [SB-222903] | 0% | 0% | 0% | 0% | 6% | 53% | 0% | 3% | 12% | 0%
NC(=O)c1sc(-n2cnc3ccccc32)cc1OCc1ccccc1F [GSK1024306] | 22% | 0% | 0% | 0% | 0% | 39% | 37% | 0% | 0% | 42%
Cl.O=S(=O)(c1cccc(F)c1)c1ccc(Nc2ncnc3cc(Br)sc23)cc1Cl [GSK306886] | 19% | 0% | 0% | 0% | 0% | 23% | 23% | 0% | 0% | 0%
Nc1n[nH]c2nnc(-c3ccccc3)cc12 [SB-517389] | 18% | 69% | 0% | 10% | 0% | 29% | 43% | 32% | 19% | 19%
CN1c2ccc(-c3ccc(C(=O)NCCO)cc3)cc2-c2[nH]ncc2S1(=O)=O | 0% | 1% | 0% | 0% | 65% | 2% | 44% | 86% | 25% | 40%

Structure (SMILES) | %Inh (CDKL2) | %Inh (CDKL3) | %Inh (CDKL5) | %Inh (CHEK1) | %Inh (CHEK2) | %Inh (CIT) | %Inh (CLK1) | %Inh (CLK2) | %Inh (CLK3) | %Inh (CLK4)
Fc1cccc(COc2ccc(Nc3ncnc4nn5ccccc5c34)cc2Cl)c1 [GW689066] | 1% | 0% | 0% | 0% | 28% | 0% | 9% | 0% | 0% | 0%
COc1ccc(Nc2nccc(N3CCC(NC(=O)Nc4ccc5c(c4)OCO5)C3)n2)cc1 (stereo not shown) [GSK1379745] | 8% | 0% | 0% | 1% | 0% | 0% | 15% | 1% | 9% | 19%
CCn1c(-c2ccncc2)nc2cnccc21 [SB-735216] | 0% | 25% | 4% | 0% | 0% | 0% | 16% | 0% | 0% | 16%
Cn1cc(-c2ccc3c(c2)CCN3C(=O)Cc2cccc(C(F)(F)F)c2)c2c(N)ncnc21 [GSK2606414] | 15% | 0% | 0% | 19% | 0% | 11% | 22% | 0% | 0% | 19%
Nc1nccc2scc(-c3ccc4c(c3)CCN4C(=O)Cc3cc(F)ccc3F)c12 [GSK2587663] | 17% | 0% | 0% | 8% | 10% | 27% | 24% | 0% | 93.5% | 19%
CS(=O)(=O)CCNCc1ccc(-c2ccc3ncnc(Nc4ccc(OCc5ccccc5)c(Cl)c4)c3c2)o1.Cl [GW574783] | 11% | 0% | 0% | 6% | 0% | 23% | 0% | 0% | 0% | 21%
Cc1cccc(-c2nc(Nc3ccc4[nH]nnc4c3)c3ccccc3n2)n1 [GW867587] | 25% | 0% | 0% | 0% | 0% | 15% | 0% | 0% | 0% | 0%
O=C(Nc1ccccc1F)NC1CCN(c2ccnc(Nc3ccc(F)cc3)n2)C1 (stereo not shown) [GSK1379722] | 30% | 0% | 0% | 8% | 0% | 2% | 21% | 0% | 24% | 17%
FC(F)(F)c1cc(Nc2nccc(-c3c(-c4ccc(Cl)cc4)nn4ncccc34)n2)ccc1Cl [GW829351] | 28% | 0% | 0% | 0% | 4% | 17% | 0% | 22% | 0% | 0%
CCc1nc(-c2cccc(C)c2)c(-c2ccnc(NC(=O)c3ccccc3)c2)s1 | 0% | 0% | 10% | 0% | 34% | 42% | 0% | 0% | 0% | 16%
CCCc1ccc(S(=O)(=O)NC2CCN(c3ccnc(Nc4ccc(OC)cc4)n3)C2)cc1 (stereo not shown) [GSK1379737] | 19% | 0% | 0% | 0% | 15% | 32% | 23% | 0% | 0% | 6%
Nc1nc(-c2cccnc2)c(-c2ccnc3ccccc23)s1 [GW684083] | 20% | 0% | 0% | 0% | 11% | 45% | 14% | 0% | 100% | 38%
Cl.c1ccc(Cn2ncc3cc(Nc4ncnc5ccccc45)ccc32)cc1 [GW273749] | 8% | 0% | 3% | 0% | 30% | 26% | 42% | 6% | 0% | 4%
O=C(Nc1ccccc1)Nc1ccc(Oc2ccc3nccn3n2)cc1 | 5% | 0% | 0% | 0% | 49% | 3% | 30% | 0% | 0% | 0%
Cc1ccc(NC(=O)c2cccc(C#N)c2)cc1-c1ccc(C(=O)Nc2ccncc2)cc1 [GSK1398463] | 40% | 0% | 11% | 19% | 0% | 47% | 29% | 0% | 23% | 24%
